GLP1R ag: activates the human GLP-1 receptor. Potency, µM (series often up to 45.6 µM), most hits filed as activators. AID 624172. HEK293 GLP-1R CRE-luciferase, luminescence, 4-6 h; cells express a hypersensitive GLP-1R form. 380,000 compounds, 0.007% hits. P43220
Target sequence (P43220 whole entry, looked up): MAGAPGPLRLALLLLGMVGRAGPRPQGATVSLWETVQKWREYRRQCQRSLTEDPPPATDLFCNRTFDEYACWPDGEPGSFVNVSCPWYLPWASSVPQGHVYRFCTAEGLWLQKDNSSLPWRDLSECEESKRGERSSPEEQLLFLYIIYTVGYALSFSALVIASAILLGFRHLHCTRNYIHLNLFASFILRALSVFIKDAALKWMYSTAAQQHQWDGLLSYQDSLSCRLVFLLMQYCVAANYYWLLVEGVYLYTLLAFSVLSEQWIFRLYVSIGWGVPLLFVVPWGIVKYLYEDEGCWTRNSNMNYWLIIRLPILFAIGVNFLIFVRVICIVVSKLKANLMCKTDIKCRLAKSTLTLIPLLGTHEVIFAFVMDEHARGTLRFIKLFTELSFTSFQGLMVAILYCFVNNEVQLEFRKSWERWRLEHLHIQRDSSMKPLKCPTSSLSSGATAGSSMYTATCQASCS
Tb PFK inh: T. brucei PFK enzyme inhibition; O15648; T. brucei PFK, ADP-Glo luminescence; Potency, µM (doses to about 57.5 µM), most hits filed as inhibitors; 330,000 compounds, 0.17% hits; AID 485367; further: nearly all actives have a fitted effect of over 60% in size
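Compounds were pin-transferred as a titration series up to 57 uM into substrate buffer (0.5 mM F6P, 0.1 mM ATP, pH 8.0), then 1.25 nM PFK was added and reactions ran 45 min before ADP-Glo detection.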
GLP1R inv ag: inverse agonists of human GLP-1 receptor; P43220; HEK293 GLP-1R CRE-luciferase, luminescence, 24 h; GLP-1R form is constitutively active; Potency, µM (doses to about 38.3 µM), actives largely listed as inhibitors; 410,000 compounds, 1.6% hits; further: nearly all actives have a fitted effect of over 55% in size
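Readout was luciferase luminescence, measured 12 min after detection reagent at room temperature. Beforehand, GLP-1R reporter HEK293 cells had sat 12 h, then received compounds for 24 hr at 37 deg C.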
Pin1 inh: human Pin1 inhibition | Q13526 | Pin1 FP peptide displacement, HiFluor488, 10 min | Potency, µM (titrated, usually from 115 µM), usual class: inhibitors | 390,000 compounds, 0.009% hits; active means well fitted inhibition curve with a large enough effect in the polarisation, with a control signal flat, not every such curve was filed as active; inconclusive means small, poorly fitted or top-dose-only effect, or effect the other way, or a change in a side signal; inactive means no such curve, though single readings can be large or run the other way; the % refers to the polarisation
PGK inhibitor: inhibitors of T. brucei phosphoglycerate kinase; P07378; PGK/GAPDH coupled, Kinase-Glo luminescence, 60 min; Potency, µM (series often up to 57.5 µM), most hits filed as inhibitors; 380,000 compounds, 0.043% hits; AID 602233; further: nearly all actives have a fitted effect of over 60% in size
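Recombinant glycosomal PGK reaction used 1,3-bisphosphoglycerate generated in-well by GAPDH (100nM final) in 100mM TEA pH 7.6, 5mM MgCl2, 0.01% Tween-20. After 60 minutes at room temperature, ATP was read by Kinase-Glo Plus luminescence end-point.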
HEK293 tox: cytotoxic in the GLP-1 receptor inverse agonist counter-screen | Potency, µM (doses to about 38.3 µM), hits mostly inhibitors | 410,000 compounds, 0.13% hits | HEK293 cAMP-luciferase reporter cells, luminescence, 24 h | AID 624418;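 further: loss of luciferase light is scored as toxicity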
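MLSMR compounds, 24 hr on cells at 37 deg C/5% CO2; luminescence after luciferase reagent (12 min RT). Inhibition counted as the undesired cytotoxic outcome.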
Large screens that a line does not name were inactive. This is a sample that favours compounds with a hit; in the whole collection about 1.8% have one here. Unless noted, the call rests on the fitted dose curve; in most records, active means well fitted curve in the direction sought with a large enough effect; inconclusive means small, poorly fitted or top-dose-only effect, or another doubt; inactive means no such curve, though single readings can be large; an effect the other way counts as inactive or inconclusive.

Cc1ccc(C)c(C(=O)CSc2nc3cc(C(=O)NC4CCCC4)ccc3c(=O)n2CC2CCCO2)c1 (stereo not given)	none (no result: GLP1R ag, Tb PFK inh)
CC(C)(C)SCCNS(=O)(=O)c1ccc(F)cc1	none (no result: PGK inhibitor)
Cc1cc(S(=O)(=O)N2CCN(CC(=O)N(C)Cc3ccccc3)CC2)ccc1Br	GLP1R inv ag 8.9µM
CCN(CC)S(=O)(=O)c1ccc2c(c1)c(=O)c(C(=O)N1CCN(c3ccccc3OC)CC1)cn2C	none (no result: Tb PFK inh)
CCOC(=O)C1CCC(CN(Cc2ccc(OC)cc2)S(=O)(=O)c2ccc(F)c(C(=O)Nc3cc(Cl)ccc3OC)c2)CC1 (stereo not given)	GLP1R inv ag inconclusive (no result: GLP1R ag, Tb PFK inh)
CCCC(=O)NC(c1ccccc1Cl)c1c(O)ccc2ccccc12 (stereo not given)	GLP1R inv ag 7.08µM, HEK293 tox inconclusive
CSc1cccc(Nc2cc(C(=O)NCCCN(Cc3ccccc3)C(C)C)c3ccccc3n2)c1	GLP1R inv ag inconclusive (no result: GLP1R ag, Tb PFK inh)
COc1ccc(CN(C)C(=O)C(Cc2ccccc2)NC(=O)c2ccccc2)c(OC)c1OC (stereo not given)	GLP1R inv ag inconclusive (no result: Tb PFK inh, Pin1 inh)
COc1ccccc1C(O)(c1ccccc1)C(CN1CCOCC1)c1ccccc1 (stereo not given)	GLP1R inv ag 10µM
CCC[C@H]1CN(c2ccc(Br)cc2)C(=O)[C@@H]1CC(=O)Nc1ccccc1	GLP1R inv ag 11µM (no result: Tb PFK inh, Pin1 inh)
N#Cc1nc(NCC(F)F)c2ncn(-c3cccc(Cl)c3)c2n1	none (no result: GLP1R ag, Tb PFK inh, GLP1R inv ag, PGK inhibitor, HEK293 tox)
CC(=O)c1c(C)[nH]c(C(=O)Nc2cc(C)cc(C)c2)c1C	none
Cc1ccn2c(Nc3ccccc3C)c(-c3ccc(N4CCOCC4)cc3)nc2c1	GLP1R inv ag 13µM (no result: GLP1R ag, Tb PFK inh)
CCOC(=O)c1ccc(N2CCN(c3cc(Cl)ccc3C)CC2)c(NC(=O)Nc2cccc(OC)c2)c1	Pin1 inh inconclusive (no result: GLP1R ag, Tb PFK inh)
O=C(CN1CCCC1)Nc1ccc(Oc2ccc(NC(=O)CN3CCCC3)cc2)cc1	GLP1R inv ag 1.8µM, HEK293 tox inconclusive
CCC1CN(C(=O)C2CCN(S(=O)(=O)c3c(C)noc3/C=C/c3ccccc3F)CC2)c2cc(Cl)ccc2O1 (stereo not given)	none (no result: GLP1R ag, Tb PFK inh)
CC(C)Cc1ccc(C(=O)NCCOc2ccccc2)o1	GLP1R inv ag 11.2µM
CC[C@]12c3[nH]c4ccc(Cl)cc4c3CCN1C(=O)[C@@H](CC(=O)NCc1cccc(C(F)(F)F)c1)C[C@@H]2C(=O)N1CCN(C(=O)c2ccco2)CC1	GLP1R inv ag 10µM, HEK293 tox inconclusive
CC(C)(C)c1ccc(OCCNCc2ccccc2)cc1	GLP1R inv ag inconclusive, HEK293 tox inconclusive
Cc1ccc(NC(=O)N2CCC(CN3CCC(C)CC3)CC2)cc1F	none (no result: GLP1R ag, Tb PFK inh)
O=C(C1CCN(CCCc2ccccc2)CC1)N(CCc1ccccc1)Cc1ccccc1	GLP1R inv ag 10µM, HEK293 tox inconclusive
CN(Cc1ccccc1)C(=O)CN1CCN(S(=O)(=O)c2ccc(Cl)c(Cl)c2)CC1	GLP1R inv ag inconclusive
O=C(COc1ccccc1)NCCc1csc(-c2ccc(Cl)cc2)n1	none (no result: GLP1R ag, Tb PFK inh)
COc1ccc(-c2nc(CSCC(=O)N3CCN(c4cccc(C)c4C)CC3)c(C)o2)cc1OC	GLP1R inv ag 10µM (no result: GLP1R ag, Tb PFK inh)
Cc1ccc(S(=O)(=O)N2[C@@H](c3ccc(C(C)C)cc3)C(C(=O)O)=C[C@H]2C(C)(C)C)cc1	GLP1R inv ag 10µM
CCOC(=O)C1Nc2ccccc2C2C(O)C(O)CC12 (stereo not given)	HEK293 tox 7.1µM (no result: Tb PFK inh, Pin1 inh)
CN(C)S(=O)(=O)c1cccc(NC(=O)COC(=O)c2cc(-c3cccc(Br)c3)nc3ccccc23)c1	GLP1R inv ag 10µM
FC(F)C(F)(F)Oc1cccc(Nc2nccn3c(-c4ccc5ccccc5c4)cnc23)c1	GLP1R inv ag 11.2µM (no result: Tb PFK inh, Pin1 inh, PGK inhibitor)
CCN(CC)CCNC1=NCCn2c1cc1cc(OC)ccc12	GLP1R inv ag 2.8µM, Pin1 inh inconclusive
O=C(CC(c1ccccc1)c1ccccc1)Nc1ccc(Cl)cn1	GLP1R inv ag 5.01µM, HEK293 tox inconclusive
Cc1c(Cl)c([N+](=O)[O-])nn1Cc1ccc(C(=O)N/N=C\c2cccc(Br)c2)o1	GLP1R inv ag 10µM

Bioassay records from PubChem.
